Test [1] is described as follows: growth inhibition of DIPG glioma cells, dose response, cell-based, SU-DIPG-XVII, MIPE5.0, CellTiter-Glo, qHTS (AID 1347060).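 On AC50: cells exposed to compound for 48 hours before viability readout.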 The settings on record: SU-DIPG-XVII viability, CellTiter-Glo ATP luminescence. (In general: In ATP-based viability assays light output follows the ATP content of the culture.)
The nature of test [2]: growth inhibition of DIPG glioma cells, dose response, cell-based, SU-DIPG-XIII, MIPE4.0, CellTiter-Glo, qHTS (AID 1347061; cut-off not given, nearly all actives have AC50 up to about 37 µM;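 further: cells exposed to compound for 48 hours before readout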). As to conditions: SU-DIPG-XIII viability, CellTiter-Glo ATP luminescence.
Test [3] in a line: viability loss in pontine glioma line – cell-based, SU-DIPG-XXV, MIPE5.0, CellTiter-Glo, qHTS, dose response (AID 1347065).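 Further: cells exposed to compound for 48 hours before ATP readout.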 As to conditions: CellTiter-Glo ATP luminescence.
The nature of test [4]: JHH-DIPG-1 glioma cell viability, MIPE5.0 library, CellTiter-Glo luminescence, qHTS (AID 1347067).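 Further: cells exposed to compound for 48 hours before readout.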 As to conditions: JHH-DIPG-1 glioma viability, CellTiter-Glo ATP luminescence.
A short description of test [5]: LFS_MB_1R medulloblastoma cell growth inhibition, synergistic combos for chromothripsis tumors, cisplatin or BGB combos (AID 1671452; in the data active means inhibition above about 80%;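 further: cells exposed for 96 hours before readout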). The settings on record: LFS_MB_1R medulloblastoma cells, stronger effect = higher value.
Test [6] can be described thus: CRL2098 osteosarcoma cell growth inhibition, synergistic combos for chromothripsis tumors, BGB or cisplatin IC20 combos (AID 1671454; in the data active means inhibition above about 80%;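 further: cells exposed for 96 h before readout; 0% = vehicle DMSO and 100% = killing by high DMSO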). As to conditions: CRL2098 osteosarcoma cells, drug combinations, stronger effect = higher value.
Test [7] is described as follows: MDA-MB-436 breast carcinoma cell growth inhibition, synergistic combos for chromothripsis tumors, BGB or cisplatin combos (AID 1671458; call rule not given here;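 further: cells exposed for 96 hours; 0% = vehicle DMSO and 100% = killing by high DMSO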). The settings on record: MDA-MB-436 breast carcinoma growth inhibition, drug combinations, stronger effect = higher value.
Test [8] can be described thus: growth inhibition of BT084 medulloblastoma cells, cell-based, ICGC_MB145, cisplatin and BGB IC40 combos (AID 1671461; in the data active means inhibition above about 80%;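 further: cells exposed to drugs for 96 hours; 0% = vehicle DMSO and 100% = high DMSO full killing control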). The settings on record: drug combinations, stronger effect = higher value.
The nature of test [9]: growth inhibition of RCMB18 medulloblastoma cells, cell-based, cisplatin and BGB IC40 combos (AID 1671462; in the data active means inhibition above about 80%;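 further: cells exposed to compound for four days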). The settings on record: stronger effect = higher value.
The nature of test [10]: growth inhibition of CRL1545 osteosarcoma cells, cell-based, cisplatin and BGB IC20 combos (AID 1671464; in the data active means inhibition above about 80%;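 further: cells exposed to compound for 96 hours before readout; 0% = vehicle DMSO and 100% = high DMSO killing control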). As to conditions: stronger effect = higher value.
The nature of test [11]: circadian clock period modulators, cell-based, LOPAC library, luminescence reporter (AID 2774; call rule not given here;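 further: values are relative to mean of DMSO wells on each plate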). As to conditions: circadian reporter cells, at 7 µM, actives lie on both sides.
Test [12] has as its system Aerobactin synthetase IucA (Klebsiella pneumoniae). The test is described as follows: IucA aerobactin synthetase inhibitors, biochemical, Tocris library, absorbance (AID 1345561; call rule not given here;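 further: 100% = enzyme without compound and 0% = no enzyme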). As to conditions: purified IucA enzyme assay, absorbance (OD) read-out; stronger effect = lower value;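 tested at 8 µM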.
Test [13] is described as follows: growth inhibition of DIPG glioma cells, dose response, cell-based, SU-DIPG-IV, MIPE4.0, CellTiter-Glo, qHTS (AID 1347063; cut-off not given, nearly all actives have AC50 up to about 30 µM;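 further: compound exposure lasted 48 hours before the viability readout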). As to conditions: SU-DIPG-IV viability, CellTiter-Glo ATP luminescence.
Test [14] in a line: SU-DIPG-VI glioma cell viability, MIPE4.0 library, CellTiter-Glo luminescence, qHTS (AID 1347066; cut-off not given, nearly all actives have AC50 up to about 30 µM;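 further: cells exposed to compound for 48 hours before readout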). As to conditions: CellTiter-Glo ATP luminescence.
The nature of test [15]: SU-DIPG-XXV glioma cell viability, MIPE5.0 library, qHTS (AID 1347068; cut-off not given, nearly all actives have IC50 up to about 30 µM;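 on IC50: cells exposed to compound for 48 hours before viability readout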). A general note: qHTS replaces the single test concentration by a dilution series.
Test [16] can be described thus: hESC survival regulators, cell-based (AID 493140; call rule not given here;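 further: cells exposed to compounds for four days before counting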). The settings on record: human embryonic stem cell survival screen; stronger effect = higher value.
[17] abbreviates: measured here: combination with cisplatin, at 0.5 µM.

SMILES strings stand for the structures. Records with an inconclusive call do not appear. Activity calls are given as the source filed them. Unless noted, cut-off not given; nearly all actives show AC50 up to about 26 µM.

Data on seven molecules can be found in PubChem BioAssay.

Turning to `N=c1ccn2c(n1)O[C@H]1[C@H](O)[C@@H](CO)O[C@H]12`, in test [1], the AC50 (usually the concentration at which the activity in the assay is half-maximal) was 1.18 µM (active). Also, the outcome in test [2], in test [3] and in [4] was inactive. Besides, the inhibition (usually the drop in the measured response relative to a control, in per cent) in test [5] (at 0.5 µM) is -7.06% (inactive); in [5] (measured here: combination with BGB IC40, at 0.05 µM), -18.8%; in test [5] (setting [17]) it was 43.5%; in [5] (measured here: combination with cisplatin, at 5 µM), 68.2%; in test [6] (at 0.5 µM), 32.1% (inactive); in [6] (measured here: combination with BGB at IC20, at 0.5 µM) it was -10.4%. Also, the inhibition in test [6] (measured here: combination with cisplatin at IC20, at 0.5 µM) is 52.4%; in [7] (at 0.5 µM), 14% (inactive); in test [7] (measured here: BGB combination, at 0.5 µM) it was 5.47%; in test [7] (measured here: BGB combination, at 5 µM), 33.7%; in [7] (measured here: cisplatin combination, at 0.5 µM), 0.616%; in test [7] (measured here: cisplatin combination, at 5 µM), 57.3%. Further, the inhibition in [8] (at 0.5 µM) was -29.7% (inactive); in [8] (cisplatin combination, at 0.5 µM), 2.2%; in [8] (cisplatin combination, at 5 µM), 58.5%; in test [8] (measured here: BGB IC40 combination 0.05 uM, at 0.05 µM) it was -14%; in [8] (single agent, at 5 µM), -28.9%; in test [9] (at 0.5 µM), -18% (inactive). The inhibition was 61% in test [9] (cisplatin combo, at 5 µM); -21.5% in test [9] (measured here: BGB IC40 combination, at 0.05 µM); 11.8% in [9] (setting [17]); -26.3% in [9] (single agent, at 5 µM); -32.9% (inactive) in [10] (at 0.5 µM); -44.9% in test [10] (measured here: with BGB IC20 combination, at 0.5 µM). Besides, the inhibition was -29.7% in test [10] (measured here: with cisplatin IC20 combination, at 0.5 µM); -73.2% in test [10] (single agent, at 0.05 µM); 23.2% in [10] (single agent, at 5 µM).

In the case of `O=C(O)c1cc(=O)c2ccc(Cl)cc2[nH]1`, in test [11], the period change is -0.105 h (inactive). Besides, in test [12], the remaining activity – broadly, the signal under treatment as a percentage of the control signal – is 104% (inactive).

For the molecule `C[C@@H]1[C@H](O)[C@@H](C)/C=C/C=C/C=C/C=C/C=C/C=C/C=C/[C@H](O[C@@H]2O[C@H](C)[C@@H](O)[C@H](N)[C@@H]2O)C[C@@H]2O[C@](O)(C[C@@H](O)C[C@@H](O)[C@H](O)CC[C@@H](O)C[C@@H](O)CC(=O)O[C@H]1C)C[C@H](O)[C@H]2C(=O)O`, the outcome in test [1], in test [14], in test [4] and in [15] was inactive. The AC50 in [2] is 0.833 µM (active); in test [13] it was 6.62 µM (active).

Turning to `C=C1CC[C@@H]2[C@](C)(CO)[C@H](O)CC[C@@]2(C)[C@@H]1C/C=C1/C(=O)OC[C@H]1O`, the AC50 in test [1] was 16.6 µM (active); in [3], 11.8 µM (active); in test [4], 14.8 µM (active). Moreover, the IC50 (commonly the concentration needed to halve the response being measured) in [15] is 20.9 µM (active).

Take `C[C@H](CCC(=O)O)[C@H]1CC[C@H]2[C@@H]3[C@H](O)C[C@@H]4C[C@H](O)CC[C@]4(C)[C@H]3CC[C@]12C`: the survival in [16] was 11.7 (inactive). Also, the molecule was classed as inactive in test [1], in [2], in test [13], in test [14], in [4] and in [15].

On to `C[C@@]12C[C@@]3(O)O[C@@H](O1)[C@]1(COC(=O)c4ccccc4)[C@H]3C[C@@]12O[C@@H]1O[C@H](CO)[C@@H](O)[C@H](O)[C@H]1O`, for which the result in test [2] and in test [14] was inactive.

On to `CC(C)(S)[C@@H](N)C(=O)O`, for which the call in [1], in test [2], in [13], in [3], in test [14] and in test [4] was inactive. Moreover, the molecule was called inactive in test [15].
